The values that follow come from PubChem BioAssay.

The structures appear in SMILES notation. Active and inactive are the calls of the source.

The nature of this experiment: plasmodial surface anion channel blockers, osmotic lysis – cell-based, P. falciparum Indochina, OD700, 2 h, primary screen (AID 1155).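 Also: lysis reports solute entry through the parasite surface anion channel PSAC.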 Conditions: P. falciparum Indochina infected erythrocytes, higher = more signal, called active from +8 up or from −8 down.
As for `O=C1OCCC/C=C\[C@H]2OC34C=CCN(c5ccc6ccccc6c5)C(=O)[C@H]3N(CCCCCO)C(=O)[C@@H]4C12` (stereo partly specified), the z-score was -0.0458 (inactive).
On to `CC(C)CNC(=O)[C@@]1(Cc2ccccc2I)c2ccccc2C(=O)N(Cc2ccccc2C(F)(F)F)[C@H]1c1ccc(CO)cc1`, for which the z-score was 0.161 (inactive).
In the case of `C#CCOc1ccc(C[C@@H](C(=O)OC)N(CC#C)[C@@H](/C=C/C2CC2)[C@H](O)Cc2ccccc2)cc1`, the z-score is 0.135 (inactive).
Next, `CCOC(=O)[C@H]1C/C=C/C[C@H](C(=O)OCC)C(=O)O[C@H]2[C@@H](OC)O[C@H](CO)[C@@H](OC(=O)c3ccc(Br)cc3)[C@@H]2OC1=O`: 1.54 (inactive); `O=C1[C@@]23C=C(Br)[C@H](C[C@@H]2COC3)[C@]12CO2`: -0.0352 (inactive).
The same measure for `O=C1NC(=O)C2C1C=CC(C(O)c1ccc(-c3ccccc3)s1)N2Nc1ccc(Cl)cc1Cl` (stereo unspecified): 1.58 (inactive).
For the compound `C=C(C(=O)CC[C@H](OC(C)=O)c1ccccc1OCCO)C(C)C`, the z-score was 2.54 (inactive).
The same measure for `O=C1C2C=CC(C(O)COCc3ccccc3)N(Nc3ccc([N+](=O)[O-])cc3)C2C(=O)N1c1ccccc1` (stereo unspecified): 0.581 (inactive).
For the compound `COCC(=C=CC[C@H](O)c1cccc(OCCO)c1)CCO`, the z-score was -0.115 (inactive).
With `NCCCCCCNC(=O)[C@H]1C[C@H]2C(=O)N[C@@H](Cc3ccccc3)C(=O)N2[C@H]1c1cccc(OCCO)c1`, the z-score is 0.944 (inactive).
The same measure for `CCCCCN1CC=CC23O[C@@H]4C=CCOC(=O)[C@@H]4[C@H]2C(=O)N(C(C)CO)[C@@H]3C1=O` (stereo partly specified): 0.531 (inactive); for `CC(c1ccccc1)C(O)C1C=CC2C(=O)N(C)C(=O)C2N1NC(=O)OC(C)(C)C` (stereo unspecified): 0.871 (inactive).
The same measure for `COCCCNC(=O)[C@@H]1c2ccccc2C(=O)N(Cc2ccccc2)[C@H]1c1ccc(CO)cc1`: -0.307 (inactive).
For the compound `COCCOC(=O)N1C(=O)[C@@]2(c3cc(C#CCCO)ccc31)[C@H](c1ccc(OCCO)cc1)N1[C@H](c3ccccc3)[C@H](c3ccccc3)OC(=O)[C@H]1[C@@H]2C(N)=O`, the z-score is 2.16 (inactive).
Turning to `COc1ccc(C(=O)Nc2ccc(CN3C(=O)[C@]4(O[C@H](CC(=O)N5CCC[C@H]5CO)[C@@H]([Si](C)(C)c5ccc(OC)cc5)[C@@H]4C)c4ccccc43)cc2)cc1`, the z-score was 1.45 (inactive).
In the case of `C=CC[C@]1(C(N)=O)COC(c2ccc(OCCCO)cc2)=N1`, the z-score was 0.167 (inactive).
Take `COC(=O)[C@@]1(Cc2ccccc2)[C@H]2c3cc(C(=O)N(C)C)n(CCc4c[nH]c5ccc(O)cc45)c3C[C@H]2CN1C(=O)c1ccccc1`: the z-score is -0.38 (inactive).
On to `COc1ccc(C#Cc2ccc3c(c2)[C@]2(C(=O)N3)[C@H](c3ccc(O)cc3)N3[C@H](c4ccccc4)[C@H](c4ccccc4)OC(=O)[C@H]3[C@@H]2C(=O)N2CCc3cc(OC)c(OC)cc3C2)cc1`, for which the z-score was 0.312 (inactive).
Take `O=C1OCCC=C[C@H]2OC34C=CCN(Cn5nnc6ccccc65)C(=O)[C@H]3N(CCO)C(=O)[C@@H]4C12` (stereo partly specified): the z-score was 0.793 (inactive).
Next, `CC(C)Cc1ccc(CN2CC[C@@H](N)C2)cc1`: 0.933 (inactive).
As to `C[N+](C)(C)CCCCCCNC(=O)[C@H]1C[C@H]2C(=O)N[C@@H](Cc3ccccc3)C(=O)N2[C@H]1c1cccc(OCCO)c1`, the z-score is 1.48 (inactive).
The same measure for `CO[C@H]1O[C@H](CO)[C@@H](OC(=O)Nc2ccc(Oc3ccccc3)cc2)[C@H](OC(=O)Nc2ccc3c(c2)OCO3)[C@@H]1OC(=O)Nc1ccc2c(c1)OCO2`: 2.93 (inactive); for `C=C(CCCC)/C(=C/C[C@@H](OC(C)=O)c1ccccc1OCCO)c1cc(C(=O)OC)ccc1OC`: 11.2 (active).
For `C=CCC(OC(C)=O)[C@@H]1[C@@H](N(Cc2cc3ccccc3o2)C(=O)Cc2ccc(OC)cc2)c2cc(OCCCO)ccc2N1C(=O)c1ccc2ccccc2c1` (stereo partly specified), the z-score was -0.0382 (inactive).
Next, `O=C1C2C=CC(C(O)c3c(F)cccc3Cl)N(Nc3ccccc3F)C2C(=O)N1c1ccccc1` (stereo unspecified): 1.57 (inactive); `CN(C)C(=O)[C@]1(Cc2ccccc2)N=C(c2ccc(OCCCO)cc2)O[C@@H]1c1ccccc1N=[N+]=[N-]`: 34.9 (active).
